Hits are enriched below; roughly 1% of the tested compounds scored in any of these assays.
FPRL1 ligand: binds the human formylpeptide receptor-like-1 FPRL1. inhibition, % (no concentration beside the values). FPRL1-expressing cells, fluorescent ligand binding inhibition, flow cytometry. P25090. 24,000 tested, 0.3% active
Target sequence (P25090 whole entry, looked up): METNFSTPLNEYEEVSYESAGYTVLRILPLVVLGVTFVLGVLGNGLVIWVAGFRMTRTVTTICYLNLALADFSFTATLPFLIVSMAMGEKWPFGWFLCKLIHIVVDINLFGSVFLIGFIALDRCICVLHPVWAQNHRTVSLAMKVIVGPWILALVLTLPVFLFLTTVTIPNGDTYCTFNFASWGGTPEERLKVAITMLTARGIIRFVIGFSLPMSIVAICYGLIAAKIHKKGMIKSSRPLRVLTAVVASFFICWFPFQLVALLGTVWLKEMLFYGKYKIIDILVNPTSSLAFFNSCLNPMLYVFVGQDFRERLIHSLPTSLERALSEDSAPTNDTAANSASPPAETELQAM
FPR ligand: ligands of human FPR, also counter-screen for FPRL1 ligands | FPR-expressing cells, fluorescent ligand binding, flow cytometry | 24,000 tested, 0.74% active | AID 440 | inhibition, % (concentration not given with the values)
Large screens that a line does not name were inactive. Cut-off read from the data, not from the text of the source: active = inhibition above about 30%; inconclusive = no clear call, values can overlap the other calls; inactive = below that.

C=CCOC(=O)C1=C(C)OC(N)=C(C(=O)OCC)C12C(=O)N(CC(N)=O)c1ccccc12 (centres undefined)	none
CC1=C(C(=O)OC(C)C)[C@]2(C(=O)N(CC(N)=O)c3ccccc32)C(C#N)=C(N)O1	FPRL1 ligand 50
O=C(CN1C2CCC1CC(O)(c1cccnc1)C2)Nc1ccc2c(c1)OCO2 (centres undefined)	none

From PubChem
